32 targets from the supplement of paper PMC10849652 can be followed below.

About 8,800 targets were measured; listed, in parts, are those with a hit and a random draw of the rest. About 0.5% of all pairs of compound and target were hits. Values without a mark were called inactive.

Chain of UniProt Q13573 (Q13573 whole entry, looked up): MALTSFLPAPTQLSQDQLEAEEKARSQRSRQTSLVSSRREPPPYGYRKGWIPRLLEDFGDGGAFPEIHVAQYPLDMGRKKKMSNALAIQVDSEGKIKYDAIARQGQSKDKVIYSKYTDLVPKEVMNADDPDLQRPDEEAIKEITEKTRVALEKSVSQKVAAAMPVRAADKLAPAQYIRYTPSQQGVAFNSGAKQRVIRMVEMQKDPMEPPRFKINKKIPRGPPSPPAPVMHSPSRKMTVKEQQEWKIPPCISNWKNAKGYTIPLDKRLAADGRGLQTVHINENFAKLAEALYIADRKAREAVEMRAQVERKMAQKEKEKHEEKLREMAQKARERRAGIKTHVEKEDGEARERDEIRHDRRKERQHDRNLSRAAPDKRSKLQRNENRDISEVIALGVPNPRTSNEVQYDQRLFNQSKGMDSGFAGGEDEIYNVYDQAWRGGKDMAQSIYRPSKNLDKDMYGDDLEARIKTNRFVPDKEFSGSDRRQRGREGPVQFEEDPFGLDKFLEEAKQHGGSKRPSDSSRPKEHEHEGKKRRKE
Chain of UniProt Q99963 (Q99963 whole entry, looked up): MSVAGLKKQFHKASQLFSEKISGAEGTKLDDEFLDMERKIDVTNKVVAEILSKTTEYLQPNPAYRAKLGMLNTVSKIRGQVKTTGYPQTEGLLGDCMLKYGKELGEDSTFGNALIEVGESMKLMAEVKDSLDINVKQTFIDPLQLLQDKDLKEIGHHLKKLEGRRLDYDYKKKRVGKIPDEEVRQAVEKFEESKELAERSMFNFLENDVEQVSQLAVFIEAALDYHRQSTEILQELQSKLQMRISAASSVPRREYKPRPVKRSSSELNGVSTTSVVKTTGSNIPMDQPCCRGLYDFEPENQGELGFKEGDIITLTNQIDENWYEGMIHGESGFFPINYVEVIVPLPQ
Chain of UniProt P29353 (P29353 whole entry, looked up): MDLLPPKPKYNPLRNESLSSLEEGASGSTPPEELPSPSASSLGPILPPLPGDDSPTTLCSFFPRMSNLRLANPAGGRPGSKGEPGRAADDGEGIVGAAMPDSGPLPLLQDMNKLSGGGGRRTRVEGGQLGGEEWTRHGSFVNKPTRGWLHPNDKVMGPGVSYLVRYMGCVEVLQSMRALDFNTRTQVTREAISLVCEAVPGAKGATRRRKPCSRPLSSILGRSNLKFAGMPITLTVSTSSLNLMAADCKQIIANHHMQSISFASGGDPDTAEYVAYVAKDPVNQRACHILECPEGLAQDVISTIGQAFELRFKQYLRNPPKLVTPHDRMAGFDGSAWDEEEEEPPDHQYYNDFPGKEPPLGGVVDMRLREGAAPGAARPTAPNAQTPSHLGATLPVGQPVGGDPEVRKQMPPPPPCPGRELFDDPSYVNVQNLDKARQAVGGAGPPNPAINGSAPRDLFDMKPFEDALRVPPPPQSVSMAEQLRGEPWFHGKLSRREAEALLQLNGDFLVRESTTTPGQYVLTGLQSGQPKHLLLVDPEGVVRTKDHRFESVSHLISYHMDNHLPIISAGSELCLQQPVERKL
Chain of UniProt Q8NDV3 (Q8NDV3 whole entry, looked up): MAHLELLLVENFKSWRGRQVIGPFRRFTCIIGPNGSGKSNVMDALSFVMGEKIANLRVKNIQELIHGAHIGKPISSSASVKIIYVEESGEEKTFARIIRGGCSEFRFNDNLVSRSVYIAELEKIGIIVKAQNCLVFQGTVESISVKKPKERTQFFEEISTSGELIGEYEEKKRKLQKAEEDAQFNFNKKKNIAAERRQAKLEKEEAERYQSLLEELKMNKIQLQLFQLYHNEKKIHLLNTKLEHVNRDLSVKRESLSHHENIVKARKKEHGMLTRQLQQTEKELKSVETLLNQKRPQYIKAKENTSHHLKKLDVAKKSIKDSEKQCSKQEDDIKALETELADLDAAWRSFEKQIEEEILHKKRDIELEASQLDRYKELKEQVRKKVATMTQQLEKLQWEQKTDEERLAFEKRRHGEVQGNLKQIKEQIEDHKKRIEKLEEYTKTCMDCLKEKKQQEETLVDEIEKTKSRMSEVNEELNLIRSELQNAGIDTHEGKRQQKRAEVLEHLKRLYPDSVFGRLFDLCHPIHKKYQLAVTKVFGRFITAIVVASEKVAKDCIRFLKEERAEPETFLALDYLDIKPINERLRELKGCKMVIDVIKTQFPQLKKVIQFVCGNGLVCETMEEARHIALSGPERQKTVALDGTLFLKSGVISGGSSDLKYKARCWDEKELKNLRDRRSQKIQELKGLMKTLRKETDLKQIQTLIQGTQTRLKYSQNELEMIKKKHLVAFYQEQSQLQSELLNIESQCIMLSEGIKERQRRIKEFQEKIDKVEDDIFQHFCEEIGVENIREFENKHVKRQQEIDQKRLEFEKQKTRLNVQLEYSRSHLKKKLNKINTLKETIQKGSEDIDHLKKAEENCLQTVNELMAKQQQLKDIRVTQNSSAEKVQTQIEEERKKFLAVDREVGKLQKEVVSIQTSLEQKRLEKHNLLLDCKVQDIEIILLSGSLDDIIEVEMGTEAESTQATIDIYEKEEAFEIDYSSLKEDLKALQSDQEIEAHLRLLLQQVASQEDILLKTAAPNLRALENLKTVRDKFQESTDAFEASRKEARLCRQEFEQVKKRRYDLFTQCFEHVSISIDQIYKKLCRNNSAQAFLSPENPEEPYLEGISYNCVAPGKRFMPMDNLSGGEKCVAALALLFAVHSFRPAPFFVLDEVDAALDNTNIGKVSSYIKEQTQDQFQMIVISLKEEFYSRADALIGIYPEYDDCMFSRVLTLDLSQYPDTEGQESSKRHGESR
Chain of UniProt Q8N1F8 (Q8N1F8 whole entry, looked up): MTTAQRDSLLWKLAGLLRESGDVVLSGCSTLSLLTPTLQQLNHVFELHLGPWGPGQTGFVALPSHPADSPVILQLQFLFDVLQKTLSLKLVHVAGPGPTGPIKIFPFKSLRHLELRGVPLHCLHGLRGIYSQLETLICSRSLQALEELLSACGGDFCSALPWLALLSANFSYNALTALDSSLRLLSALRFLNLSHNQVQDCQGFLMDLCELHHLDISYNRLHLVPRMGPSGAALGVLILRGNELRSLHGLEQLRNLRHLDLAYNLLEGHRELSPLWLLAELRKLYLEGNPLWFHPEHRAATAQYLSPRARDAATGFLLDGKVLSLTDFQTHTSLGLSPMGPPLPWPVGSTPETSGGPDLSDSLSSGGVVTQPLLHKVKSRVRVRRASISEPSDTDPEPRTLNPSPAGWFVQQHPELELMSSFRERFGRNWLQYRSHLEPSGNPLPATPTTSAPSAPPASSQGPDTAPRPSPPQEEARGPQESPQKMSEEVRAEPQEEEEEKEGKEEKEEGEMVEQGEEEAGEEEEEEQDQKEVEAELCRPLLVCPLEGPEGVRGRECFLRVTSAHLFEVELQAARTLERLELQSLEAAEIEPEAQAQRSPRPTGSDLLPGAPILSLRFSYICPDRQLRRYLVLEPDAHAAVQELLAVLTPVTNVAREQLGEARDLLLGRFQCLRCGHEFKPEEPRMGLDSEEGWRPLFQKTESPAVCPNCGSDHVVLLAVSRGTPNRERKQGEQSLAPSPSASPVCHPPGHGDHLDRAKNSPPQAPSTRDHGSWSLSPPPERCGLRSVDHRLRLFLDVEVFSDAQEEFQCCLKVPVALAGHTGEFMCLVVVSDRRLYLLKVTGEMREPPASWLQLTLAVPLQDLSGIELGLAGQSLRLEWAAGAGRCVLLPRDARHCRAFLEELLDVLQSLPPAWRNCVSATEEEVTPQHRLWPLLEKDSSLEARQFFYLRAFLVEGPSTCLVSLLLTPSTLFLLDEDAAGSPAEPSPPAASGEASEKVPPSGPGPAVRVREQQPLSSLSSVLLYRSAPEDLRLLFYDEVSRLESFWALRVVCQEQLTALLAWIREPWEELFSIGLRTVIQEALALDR
Chain of UniProt P35270 (P35270 whole entry, looked up): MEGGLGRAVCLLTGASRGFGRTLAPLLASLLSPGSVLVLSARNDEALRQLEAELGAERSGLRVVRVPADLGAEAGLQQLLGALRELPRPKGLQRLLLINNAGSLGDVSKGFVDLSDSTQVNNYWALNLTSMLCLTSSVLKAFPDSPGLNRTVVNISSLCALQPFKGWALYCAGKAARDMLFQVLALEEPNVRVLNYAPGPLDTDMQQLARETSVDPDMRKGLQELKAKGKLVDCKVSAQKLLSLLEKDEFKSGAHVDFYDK
Chain of UniProt P19623 (P19623 whole entry, looked up): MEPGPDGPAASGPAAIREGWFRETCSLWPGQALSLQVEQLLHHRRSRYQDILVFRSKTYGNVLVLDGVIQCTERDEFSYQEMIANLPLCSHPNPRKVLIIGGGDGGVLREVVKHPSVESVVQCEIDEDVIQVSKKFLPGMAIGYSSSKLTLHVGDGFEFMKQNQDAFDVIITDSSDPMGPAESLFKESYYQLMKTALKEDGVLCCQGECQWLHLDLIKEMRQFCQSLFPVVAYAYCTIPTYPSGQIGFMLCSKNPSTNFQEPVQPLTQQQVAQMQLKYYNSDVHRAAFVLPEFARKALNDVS
Chain of UniProt Q9BWW4 (Q9BWW4 whole entry, looked up): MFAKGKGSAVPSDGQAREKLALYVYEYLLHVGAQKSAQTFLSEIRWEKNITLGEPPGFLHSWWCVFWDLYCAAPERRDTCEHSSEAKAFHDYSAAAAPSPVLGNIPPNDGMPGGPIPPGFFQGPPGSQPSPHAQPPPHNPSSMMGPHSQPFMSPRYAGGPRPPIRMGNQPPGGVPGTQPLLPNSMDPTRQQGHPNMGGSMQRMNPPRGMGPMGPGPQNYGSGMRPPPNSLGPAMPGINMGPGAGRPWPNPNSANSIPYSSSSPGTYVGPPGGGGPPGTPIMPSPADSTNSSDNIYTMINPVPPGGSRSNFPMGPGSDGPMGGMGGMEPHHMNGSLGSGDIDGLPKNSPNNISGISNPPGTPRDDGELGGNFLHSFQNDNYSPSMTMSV
Chain of UniProt P31947 (P31947 whole entry, looked up): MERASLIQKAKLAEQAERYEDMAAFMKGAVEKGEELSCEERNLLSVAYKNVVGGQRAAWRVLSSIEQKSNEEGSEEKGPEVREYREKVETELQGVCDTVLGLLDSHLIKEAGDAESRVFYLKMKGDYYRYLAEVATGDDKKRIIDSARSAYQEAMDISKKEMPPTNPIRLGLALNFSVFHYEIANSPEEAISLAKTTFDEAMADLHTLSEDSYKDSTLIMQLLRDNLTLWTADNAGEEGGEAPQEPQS

Compound in one assay: C#Cc1cccc(Nc2ncnc3cc(OCCOC)c(OCCOC)cc23)c1 [erlotinib]
Description: log2 fold change, soluble protein after heating vs DMSO (PISA); higher = thermal stabilisation; K562 lysate, 10 uM; active = over 0.2 and 3.5 SD of the protein, either way, in both replicates (recomputed). In short, it runs like this: (§1)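 Following dounce homogenisation of K562 pellets in PBS pH 7.4 with 1 mM MgCl2, crude extract at 1 mg/mL protein was incubated for 30 min with 10 μM compound. Aliquots were then heated for 3 min over 48°C-58°C and pooled, NP-40 was added to 0.5% at 4°C, and soluble protein was recovered as the supernatant at 21,000xg for 90 min. Channel-sum-equalised TMTpro 16plex LC-MS/MS quantified this protein. Each value, from duplicates, is a log-two fold change in thermal stability relative to solvent controls.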
For the target STK11IP (UniProt Q8N1F8), the log2 fold change is 0.015.

As for SPR (UniProt P35270), the log2 fold change was -0.027.

As for SFN (UniProt P31947), the log2 fold change is 0.013.

In the case of SPPL2A (UniProt Q8TCT8), the log2 fold change is 0.005.

For the target SPC25 (UniProt Q9HBM1), the log2 fold change is 0.021.

SNW1 (UniProt Q13573): the log2 fold change was -0.038.

For SMC2 (UniProt O95347), the log2 fold change is -0.001.

On to TARBP1 (UniProt Q13395), for which the log2 fold change is 0.134.

For the target SMC1B isoform 3 (UniProt Q8NDV3), the log2 fold change is -0.002.

For SRM (UniProt P19623), the log2 fold change is -0.006.

Consider SRRT (UniProt Q9BXP5), for which the log2 fold change was 0.039.

Consider SRPK1 (UniProt Q96SB4), for which the log2 fold change was 0.015.

Take SNRNP40 (UniProt Q96DI7): the log2 fold change is 0.025.

In the case of SHC1 isoform 6 (UniProt P29353), the log2 fold change is 0.029.

Consider SSBP3 (UniProt Q9BWW4), for which the log2 fold change is 0.038.

On to SMIM8 (UniProt Q96KF7), for which the log2 fold change is -0.057.

Consider SNAP23 (UniProt O00161), for which the log2 fold change is -0.01.

With SPHK1 isoform 2 (UniProt Q9NYA1), the log2 fold change was -0.055.

On to STK26 (UniProt Q9P289), for which the log2 fold change was 0.008.

As for STK39 (UniProt Q9UEW8), the log2 fold change is 0.006.

With SMN1 (UniProt Q16637), the log2 fold change is 0.038.

For the target SMG5 (UniProt Q9UPR3), the log2 fold change was -0.037.

For the target SP1 (UniProt P08047), the log2 fold change was -0.012.

For the target SSU72 (UniProt Q9NP77), the log2 fold change is -0.067.

Consider SNRPD2 (UniProt P62316), for which the log2 fold change was 0.019.

For SH3GL3 isoform 3 (UniProt Q99963), the log2 fold change was -0.023.

Turning to SMYD3 (UniProt Q9H7B4), the log2 fold change is 0.094.

Turning to SNCA (UniProt P37840), the log2 fold change is -0.265.

As for STK25 (UniProt O00506), the log2 fold change is 0.037.

Turning to SLC16A1 (UniProt P53985), the log2 fold change is -0.007.

Turning to SNRPF (UniProt P62306), the log2 fold change was -0.029.

As to SMG7 (UniProt Q92540), the log2 fold change is 0.007.

Compound in another assay: C/C(=N\NC(=O)C1=CC(=CC=C1)S(=O)(=O)N2CCOCC2)/C3=C(C=CC(=C3)Cl)O
Described as above. In outline:
as §1
As to STK11IP (UniProt Q8N1F8), the log2 fold change is 0.008.

As to SPR (UniProt P35270), the log2 fold change was 0.014.

As to SFN (UniProt P31947), the log2 fold change was -0.239.

SPPL2A (UniProt Q8TCT8): the log2 fold change was -0.007.

As for SPC25 (UniProt Q9HBM1), the log2 fold change was -0.065.

Regarding SNW1 (UniProt Q13573), the log2 fold change was -0.017.

With SMC2 (UniProt O95347), the log2 fold change was -0.011.

For TARBP1 (UniProt Q13395), the log2 fold change was 0.047.

Consider SMC1B isoform 3 (UniProt Q8NDV3), for which the log2 fold change is 0.265 (active).

For the target SRM (UniProt P19623), the log2 fold change is 0.039.

SRRT (UniProt Q9BXP5): the log2 fold change is 0.023.

Take SRPK1 (UniProt Q96SB4): the log2 fold change was -0.04.

Regarding SNRNP40 (UniProt Q96DI7), the log2 fold change was 0.046.

Take SHC1 isoform 6 (UniProt P29353): the log2 fold change is -0.024.

On to SSBP3 (UniProt Q9BWW4), for which the log2 fold change is -0.09.

Regarding SMIM8 (UniProt Q96KF7), the log2 fold change was 0.005.

For SNAP23 (UniProt O00161), the log2 fold change is 0.037.

For the target SPHK1 isoform 2 (UniProt Q9NYA1), the log2 fold change was -0.462.

In the case of STK26 (UniProt Q9P289), the log2 fold change was -0.007.

Consider STK39 (UniProt Q9UEW8), for which the log2 fold change was 0.08.

As to SMN1 (UniProt Q16637), the log2 fold change is 0.009.

Consider SMG5 (UniProt Q9UPR3), for which the log2 fold change was -0.038.

On to SP1 (UniProt P08047), for which the log2 fold change is -0.04.

Regarding SSU72 (UniProt Q9NP77), the log2 fold change was 0.057.

Take SNRPD2 (UniProt P62316): the log2 fold change was 0.005.

SH3GL3 isoform 3 (UniProt Q99963): the log2 fold change is -0.014.

As to SMYD3 (UniProt Q9H7B4), the log2 fold change was 0.104.

As to SNCA (UniProt P37840), the log2 fold change was -0.037.

Consider STK25 (UniProt O00506), for which the log2 fold change is -0.04.

As to SLC16A1 (UniProt P53985), the log2 fold change is -0.038.

SNRPF (UniProt P62306): the log2 fold change was -0.07.

As to SMG7 (UniProt Q92540), the log2 fold change was -0.03.

Compound in a further assay: C1=CC(=CC=C1C2=NC3=C(N2)C=C(C=C3)C(=O)N)OC4=CC=C(C=C4)Cl
The description is as above. In outline: as §1
Turning to STK11IP (UniProt Q8N1F8), the log2 fold change was -0.002.

As to SPR (UniProt P35270), the log2 fold change was -0.021.

SFN (UniProt P31947): the log2 fold change was -0.006.

On to SPPL2A (UniProt Q8TCT8), for which the log2 fold change was 0.118.

Regarding SPC25 (UniProt Q9HBM1), the log2 fold change is -0.006.

For the target SNW1 (UniProt Q13573), the log2 fold change was 0.026.

In the case of SMC2 (UniProt O95347), the log2 fold change was -0.011.

As for TARBP1 (UniProt Q13395), the log2 fold change was -0.02.

As for SMC1B isoform 3 (UniProt Q8NDV3), the log2 fold change was 0.003.

For the target SRM (UniProt P19623), the log2 fold change was 0.017.

For the target SRRT (UniProt Q9BXP5), the log2 fold change was -0.005.

Regarding SRPK1 (UniProt Q96SB4), the log2 fold change is 0.121.

In the case of SNRNP40 (UniProt Q96DI7), the log2 fold change was -0.03.

Consider SHC1 isoform 6 (UniProt P29353), for which the log2 fold change is 0.05.

SSBP3 (UniProt Q9BWW4): the log2 fold change was 0.004.

SMIM8 (UniProt Q96KF7): the log2 fold change was 0.028.

Turning to SNAP23 (UniProt O00161), the log2 fold change is -0.025.

As for SPHK1 isoform 2 (UniProt Q9NYA1), the log2 fold change is -0.059.

As to STK26 (UniProt Q9P289), the log2 fold change was -0.005.

Consider STK39 (UniProt Q9UEW8), for which the log2 fold change was -0.001.

On to SMN1 (UniProt Q16637), for which the log2 fold change was 0.042.

For SMG5 (UniProt Q9UPR3), the log2 fold change was 0.028.

For the target SP1 (UniProt P08047), the log2 fold change was 0.053.

In the case of SSU72 (UniProt Q9NP77), the log2 fold change was -0.071.

In the case of SNRPD2 (UniProt P62316), the log2 fold change is 0.058.

Take SH3GL3 isoform 3 (UniProt Q99963): the log2 fold change is -0.002.

With SMYD3 (UniProt Q9H7B4), the log2 fold change was 0.009.

SNCA (UniProt P37840): the log2 fold change was 0.098.

For STK25 (UniProt O00506), the log2 fold change was -0.038.

On to SLC16A1 (UniProt P53985), for which the log2 fold change is 0.036.

With SNRPF (UniProt P62306), the log2 fold change is 0.081.

On to SMG7 (UniProt Q92540), for which the log2 fold change is -0.022.
